Three molecules from PubChem BioAssay (NCATS) can be followed below.

Inconclusive results are not listed. Entries that show only a call come without a potency. Activity calls are given as the source filed them. Unless noted, how the calls were made is not given here.

Assay [1] has as its target Glucocorticoid receptor (Homo sapiens) (UniProt P04150). Kind of assay: qHTS assay for small molecule antagonists of glucocorticoid receptor signaling (AID 588533; active means well fitted inhibition curve with a large enough effect in the signal ratio, with a control signal flat, not every such curve was filed as active; the % refers to the signal ratio;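 further: cells stimulated with 2 nM dexamethasone as agonist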). The procedure, abridged: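 Antagonist-mode qHTS: compound titrations added to GRE-bla HeLa cells, then dexamethasone 2 nM final; 18 h, 37 C. CCF4 FRET fluorescence normalized to dexamethasone and DMSO; IC50 from Hill fit.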

Assay [2] can be described thus: qHTS assay for small molecule activators of the human pregnane X receptor (PXR) signaling pathway (AID 720659).
Assay [3] can be described thus: qHTS assay for small molecule antagonists of peroxisome proliferator-activated receptor delta signaling (AID 588535; active means well fitted inhibition curve with a large enough effect in the signal ratio, with a control signal flat, not every such curve was filed as active; the % refers to the signal ratio;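 on max response: cells co-treated with a PPAR-delta agonist as stimulator during compound exposure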). The following applies: HEK293T PPARd-UAS-bla, beta-lactamase FRET ratio, 18 h; 460 nm channel. The procedure, abridged:
(§1)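 Fluorescence from CCF4-loaded GeneBLAzer PPAR-delta-UAS-bla HEK293T cells (2 hrs RT loading) quantified reporter inhibition after an 18 hr, 37 C compound exposure across a titration.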

For assay [4], the target named is Peroxisome proliferator-activated receptor delta (Homo sapiens) (UniProt Q03181). The assay is described as above. The procedure, abridged: as §1
Assay [5] addresses Peroxisome proliferator-activated receptor gamma (Homo sapiens) (UniProt P37231). As to the kind of experiment: qHTS assay for small molecule agonists of peroxisome proliferator-activated receptor gamma signaling (AID 588536; active means well fitted curve in the direction sought with a large enough effect in the signal ratio, with a control signal flat, not every such curve was filed as active; the % refers to the signal ratio). The procedure, abridged: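 Cells were plated and held 6–6.5 h at 37 C, then compounds were added as a titration series. After a further 16 h, CCF4 dye was loaded for 2 h at room temperature and emission at 460/530 nm recorded.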

Sequence of Glucocorticoid receptor (Homo sapiens) (P04150 whole entry, looked up): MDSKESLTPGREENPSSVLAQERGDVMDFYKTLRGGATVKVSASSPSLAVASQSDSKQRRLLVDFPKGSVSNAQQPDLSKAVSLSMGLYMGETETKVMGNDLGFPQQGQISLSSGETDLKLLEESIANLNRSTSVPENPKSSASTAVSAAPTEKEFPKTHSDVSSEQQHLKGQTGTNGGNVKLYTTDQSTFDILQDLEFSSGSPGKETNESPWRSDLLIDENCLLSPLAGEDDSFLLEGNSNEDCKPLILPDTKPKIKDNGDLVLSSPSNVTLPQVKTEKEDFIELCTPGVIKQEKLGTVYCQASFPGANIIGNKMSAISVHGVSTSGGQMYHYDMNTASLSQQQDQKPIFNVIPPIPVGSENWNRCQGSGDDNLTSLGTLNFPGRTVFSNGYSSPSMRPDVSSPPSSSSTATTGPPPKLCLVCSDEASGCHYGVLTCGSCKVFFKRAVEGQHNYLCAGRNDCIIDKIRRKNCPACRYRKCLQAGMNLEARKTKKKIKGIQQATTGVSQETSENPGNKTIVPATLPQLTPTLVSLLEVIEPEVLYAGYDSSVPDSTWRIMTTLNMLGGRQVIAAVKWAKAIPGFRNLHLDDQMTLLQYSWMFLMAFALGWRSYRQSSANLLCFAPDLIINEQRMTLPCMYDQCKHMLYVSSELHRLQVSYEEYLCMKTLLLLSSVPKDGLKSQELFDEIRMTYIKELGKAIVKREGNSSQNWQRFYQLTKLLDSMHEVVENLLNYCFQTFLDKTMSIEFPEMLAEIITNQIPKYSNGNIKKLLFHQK
Sequence of Peroxisome proliferator-activated receptor gamma (Homo sapiens) (P37231 whole entry, looked up): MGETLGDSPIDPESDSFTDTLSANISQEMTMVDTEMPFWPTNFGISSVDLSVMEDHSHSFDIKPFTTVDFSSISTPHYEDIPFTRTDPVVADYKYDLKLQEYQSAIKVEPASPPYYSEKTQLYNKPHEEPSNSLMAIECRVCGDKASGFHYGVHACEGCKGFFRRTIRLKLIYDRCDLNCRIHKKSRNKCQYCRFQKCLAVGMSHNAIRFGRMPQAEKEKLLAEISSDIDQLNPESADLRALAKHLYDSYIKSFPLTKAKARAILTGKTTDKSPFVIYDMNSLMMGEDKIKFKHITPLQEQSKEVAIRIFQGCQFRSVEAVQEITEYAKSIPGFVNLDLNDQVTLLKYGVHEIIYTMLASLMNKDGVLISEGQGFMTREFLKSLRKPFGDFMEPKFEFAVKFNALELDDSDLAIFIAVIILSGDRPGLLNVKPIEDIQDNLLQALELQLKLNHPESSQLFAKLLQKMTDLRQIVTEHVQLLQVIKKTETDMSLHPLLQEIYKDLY
Sequence of Peroxisome proliferator-activated receptor delta (Homo sapiens) (Q03181 whole entry, looked up): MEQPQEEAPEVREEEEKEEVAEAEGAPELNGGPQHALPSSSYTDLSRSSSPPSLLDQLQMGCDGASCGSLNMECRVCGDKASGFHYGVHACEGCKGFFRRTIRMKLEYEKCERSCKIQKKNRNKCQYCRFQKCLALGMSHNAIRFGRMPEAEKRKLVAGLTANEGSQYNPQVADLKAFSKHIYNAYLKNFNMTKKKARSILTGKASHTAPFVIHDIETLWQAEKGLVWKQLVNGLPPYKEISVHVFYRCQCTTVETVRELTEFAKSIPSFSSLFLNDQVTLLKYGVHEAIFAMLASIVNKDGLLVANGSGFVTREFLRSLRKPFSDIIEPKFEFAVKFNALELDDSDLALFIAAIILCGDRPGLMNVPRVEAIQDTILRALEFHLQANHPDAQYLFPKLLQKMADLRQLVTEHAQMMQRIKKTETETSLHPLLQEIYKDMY

`CC(C)N(C(=O)SCC(Cl)=C(Cl)Cl)C(C)C`: the Potency result in assay [1] is “inactive”.
`CC[C@H]1CCCC(O[C@H]2CC[C@H](N(C)C)[C@@H](C)O2)[C@@H](C)C(=O)C2=C[C@@H]3[C@@H](C=C[C@@H]4C[C@@H](O[C@@H]5O[C@@H](C)[C@H](OC)[C@@H](OC)[C@H]5OC)C[C@@H]34)[C@@H]2CC(=O)O1` (stereo not given in full): the call in assay [2] was inactive.
On to `CCOP(=S)(OCC)SCn1nnc2ccccc2c1=O`, for which, in assay [3], the max response is 7.16%. Besides, the Potency entry in assay [4] and in assay [5] was “inactive” in each case.
